Assay results as given in PubChem BioAssay.
Active and inactive are the calls of the source.

Assays:
[1] = optical density shifts of acrAB sulA E. coli – strain DRC41, OD650, 48 h, E. coli filamentation inducer project, primary screen (AID 1152); settings: higher = more signal, called active from +8 up or from −8 down;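 further: E. coli MC1000 strain DRC41 lacking acrAB efflux pump and sulA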
[2] = probe aLefty1 binding on compound microarray – biochemical, small-molecule microarray, 635/667 nm fluorescence, primary screen (AID 1153); settings: higher = more signal;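 further: score merges spot fluorescence with signal-to-noise ratio from the scanned slide images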
[3] = plasmodial surface anion channel blockers, osmotic lysis – cell-based, P. falciparum Indochina, OD700, 1 h, primary screen (AID 1154); settings: P. falciparum Indochina infected RBC osmotic lysis, higher = more signal, called active from +8 up or from −8 down
[4] = plasmodial surface anion channel blockers, osmotic lysis – cell-based, P. falciparum Indochina, OD700, 2 h, primary screen (AID 1155);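 further: lysis reports solute entry through the parasite surface anion channel PSAC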; settings: P. falciparum Indochina infected erythrocytes, higher = more signal, called active from +8 up or from −8 down
[5] = changes in parasitized red cell lysis, either direction – P. falciparum Indochina, OD700, 3 h, PSAC antagonist project, primary screen (AID 1156); settings: P. falciparum-infected erythrocytes, osmotic lysis, higher = more signal, called active from +8 up or from −8 down
[6] = plasmodial surface anion channel blockers, osmotic lysis – cell-based, P. falciparum Indochina, OD700, 18 h, primary screen (AID 1157); settings: P. falciparum Indochina infected erythrocytes, osmotic lysis OD700, 18 h; higher = more signal, called active from +8 up or from −8 down
[7] = S6 kinase pathway phospho-S6 level changes – cell-based, A549, cytoblot, luminescence, serum-stimulated, primary screen (AID 1158); settings: 5 h, higher = more signal;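 further: serum-stimulated A549 lung adenocarcinoma cells; signal is phosphorylated S6 detected by cytoblot immunostaining with HRP secondary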
[8] = biological target: NADPH oxidase 2 (Homo sapiens) (UniProt P04839); assay: compounds shifting NOX2 Amplex Red fluorescence – cell-based, HEK293-NOX2, PMA-stimulated, NOX inhibitor project, primary screen (AID 1159); settings: 45 min, higher = more signal, called active from +8 up or from −8 down; further: test concentration not given here
[9] = biological target: NADPH oxidase 4 (Homo sapiens) (UniProt Q9NPH5); assay: compounds shifting NOX4 Amplex Red fluorescence – cell-based, HEK293-NOX4, tetracycline-induced, NOX inhibitor project, primary screen (AID 1160); settings: HEK293-NOX4, Amplex Red H2O2 fluorescence, 45 min; higher = more signal, called active from +8 up or from −8 down
[10] = biological target: NADPH oxidase 5 (Homo sapiens) (UniProt Q96PH1); assay: compounds shifting NOX5 Amplex Red fluorescence – cell-based, HEK293-NOX5, NOX inhibitor project, primary screen (AID 1161); settings: HEK293-NOX5, ionomycin, 45 min, higher = more signal
Chain of NADPH oxidase 5 (Homo sapiens) (Q96PH1 whole entry, looked up): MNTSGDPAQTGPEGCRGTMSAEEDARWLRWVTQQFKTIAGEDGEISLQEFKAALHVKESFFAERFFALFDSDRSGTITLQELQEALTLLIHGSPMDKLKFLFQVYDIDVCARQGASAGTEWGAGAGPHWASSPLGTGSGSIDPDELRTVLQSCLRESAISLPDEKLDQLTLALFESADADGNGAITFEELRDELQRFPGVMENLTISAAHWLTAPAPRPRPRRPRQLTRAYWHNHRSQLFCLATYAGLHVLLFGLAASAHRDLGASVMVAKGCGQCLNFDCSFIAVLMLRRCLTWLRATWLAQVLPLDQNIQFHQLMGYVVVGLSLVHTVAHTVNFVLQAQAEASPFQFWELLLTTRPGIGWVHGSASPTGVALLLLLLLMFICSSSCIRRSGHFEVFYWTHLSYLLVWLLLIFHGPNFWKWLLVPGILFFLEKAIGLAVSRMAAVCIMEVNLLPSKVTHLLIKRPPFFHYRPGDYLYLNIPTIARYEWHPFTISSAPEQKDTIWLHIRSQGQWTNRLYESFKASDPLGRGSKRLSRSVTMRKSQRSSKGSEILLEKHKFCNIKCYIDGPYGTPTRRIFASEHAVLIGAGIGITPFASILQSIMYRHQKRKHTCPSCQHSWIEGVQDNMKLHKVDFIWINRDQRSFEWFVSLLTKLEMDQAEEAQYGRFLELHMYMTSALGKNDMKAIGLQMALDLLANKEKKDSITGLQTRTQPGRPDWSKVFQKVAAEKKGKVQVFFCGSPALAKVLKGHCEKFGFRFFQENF

Chain of NADPH oxidase 2 (Homo sapiens) (P04839 whole entry, looked up): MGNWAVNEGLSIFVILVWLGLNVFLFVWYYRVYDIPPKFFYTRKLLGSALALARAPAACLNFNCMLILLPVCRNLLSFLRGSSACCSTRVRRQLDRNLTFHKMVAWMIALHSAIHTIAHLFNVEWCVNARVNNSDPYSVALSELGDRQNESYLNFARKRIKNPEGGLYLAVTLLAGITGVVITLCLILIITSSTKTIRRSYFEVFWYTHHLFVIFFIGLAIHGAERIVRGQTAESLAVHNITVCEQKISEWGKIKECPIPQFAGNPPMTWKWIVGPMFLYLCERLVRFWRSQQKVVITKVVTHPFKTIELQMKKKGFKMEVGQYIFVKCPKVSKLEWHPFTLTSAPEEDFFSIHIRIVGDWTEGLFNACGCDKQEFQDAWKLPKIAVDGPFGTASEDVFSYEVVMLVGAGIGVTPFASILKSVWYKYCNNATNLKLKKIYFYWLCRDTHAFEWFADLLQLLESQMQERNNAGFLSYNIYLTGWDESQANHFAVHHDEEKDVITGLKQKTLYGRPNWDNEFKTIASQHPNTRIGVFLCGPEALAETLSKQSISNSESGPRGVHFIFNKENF
Chain of NADPH oxidase 4 (Homo sapiens) (Q9NPH5 whole entry, looked up): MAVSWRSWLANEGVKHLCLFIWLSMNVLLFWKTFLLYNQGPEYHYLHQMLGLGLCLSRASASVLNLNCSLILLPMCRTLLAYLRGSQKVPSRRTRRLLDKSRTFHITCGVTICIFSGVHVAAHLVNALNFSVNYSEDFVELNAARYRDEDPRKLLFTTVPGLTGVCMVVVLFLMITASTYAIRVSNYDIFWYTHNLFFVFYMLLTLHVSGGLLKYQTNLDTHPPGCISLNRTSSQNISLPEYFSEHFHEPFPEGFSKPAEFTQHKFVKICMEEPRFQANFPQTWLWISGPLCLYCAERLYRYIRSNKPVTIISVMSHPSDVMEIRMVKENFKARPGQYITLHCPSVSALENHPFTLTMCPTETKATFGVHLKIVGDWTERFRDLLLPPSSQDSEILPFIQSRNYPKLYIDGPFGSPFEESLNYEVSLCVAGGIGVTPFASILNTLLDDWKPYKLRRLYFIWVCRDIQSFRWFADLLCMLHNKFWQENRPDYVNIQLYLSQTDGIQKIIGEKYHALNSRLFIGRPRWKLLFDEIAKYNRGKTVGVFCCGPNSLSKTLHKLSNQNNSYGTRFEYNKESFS

SMILES	z-score [1]	composite z-score [2]	z-score [3]	z-score [4]	z-score [5]	z-score [6]	z-score [7]	z-score [8]	z-score [9]	z-score [10]
COc1ccc(C(O)C2C=CC3C(=O)N(c4ccccc4)C(=O)C3N2Nc2ccc([N+](=O)[O-])cc2)cc1 (stereo not given)	-1.35 (inactive)	0.987	14.3 (active)	2.49 (inactive)	0.547 (inactive)	1.24 (inactive)	-0.727	-0.897 (inactive)	-2.79 (inactive)	-2.72
COc1ccc(C#Cc2ccc3c(c2)[C@]2(C(=O)N3)[C@H](c3ccc(O)cc3)N3[C@H](c4ccccc4)[C@H](c4ccccc4)OC(=O)[C@H]3[C@@H]2C(=O)O)cc1	1.09 (inactive)	0.948	-1.12 (inactive)	-1.32 (inactive)	-8.12 (active)	-2.53 (inactive)	2.76	0.397 (inactive)	-2.46 (inactive)	0.00974
CC(C)(C)N1CC=CC23O[C@@H]4C=CCOC(=O)[C@@H]4[C@H]2C(=O)N(CCCCCCO)[C@@H]3C1=O (stereo not given in full)	-0.348 (inactive)	-0.108	1.69 (inactive)	0.127 (inactive)	0.935 (inactive)	0.381 (inactive)	-0.613	0.959 (inactive)	-0.503 (inactive)	1.47
CCOC(=O)C1CCCCN1 (stereo not given)	-0.641 (inactive)	1.08	-0.536 (inactive)	0.0175 (inactive)	-0.965 (inactive)	0.0086 (inactive)	-0.0896	0.0494 (inactive)	0.0488 (inactive)	-0.117
C[N+](C)(C)CCCCCCNC(=O)[C@H]1C[C@H]2C(=O)NCC(=O)N2[C@H]1c1ccc(O)cc1	0.16 (inactive)	-0.455	1.76 (inactive)	0.682 (inactive)	-1.2 (inactive)	-0.0189 (inactive)	-0.217	0.446 (inactive)	0.256 (inactive)	0.328
O=C1O[C@H](c2ccccc2)[C@H](c2ccccc2)N2[C@H]1[C@@H](C(=O)O)[C@]1(C(=O)Nc3ccc(C#CC4=CCCCC4)cc31)[C@H]2c1ccc(O)cc1	-1.14 (inactive)	-0.242	-2.37 (inactive)	-0.921 (inactive)	-10.4 (active)	-0.451 (inactive)	-0.497	1.62 (inactive)	-3.15 (inactive)	-0.32
CC(C)Cc1ccc(CN2CC[C@@H](NC(=O)Nc3ccccc3)C2)cc1	-3.31 (inactive)	-0.191	1.96 (inactive)	0.981 (inactive)	1.84 (inactive)	0.575 (inactive)	-1.03	-0.507 (inactive)	-0.351 (inactive)	-1.88
COc1ccc([Si](C)(C)[C@@H]2[C@@H](CC(=O)N(CCO)Cc3ccccc3)O[C@]3(C(=O)N(c4ccccc4)c4ccccc43)[C@H]2C)cc1	1.3 (inactive)	0.201	9.05 (active)	1.2 (inactive)	-1.43 (inactive)	0.303 (inactive)	1.73	-0.0719 (inactive)	0.574 (inactive)	-1.55
COC(=O)[C@@]1(Cc2ccc(OC)cc2)[C@H]2c3cc(C(=O)N4CCCC4)n(Cc4c(-c5ccccc5)noc4C)c3C[C@H]2CN1C(=O)c1ccccc1	-0.615 (inactive)	0.956	5.34 (inactive)	1.25 (inactive)	-0.749 (inactive)	1.5 (inactive)	0.406	0.428 (inactive)	0.486 (inactive)	2.59
CCCC[C@@H](O)C1=C(COc2ccccc2)C[C@H]2C(=O)N(C)C(=O)[C@H]2[C@H]1CO	2.41 (inactive)	-0.274	4.68 (inactive)	-0.35 (inactive)	0.241 (inactive)	-1.53 (inactive)	1.56	-0.69 (inactive)	0.449 (inactive)	0.187
CCOC(=O)C1=CC[C@@H](c2ccccc2C(F)(F)F)N(S(=O)(=O)c2ccc(C)cc2)[C@H]1c1ccc(C#N)cc1	-0.53 (inactive)	0.165	0.873 (inactive)	1.65 (inactive)	0.341 (inactive)	0.876 (inactive)	-0.669	0.823 (inactive)	0.699 (inactive)	0.102
C[N+](C)(C)CCCCCCNC(=O)[C@H]1C[C@H]2C(=O)N[C@@H](Cc3ccccc3)C(=O)N2[C@H]1c1ccc(O)cc1	0.796 (inactive)	-0.0475	6.4 (inactive)	1.3 (inactive)	-0.194 (inactive)	0.374 (inactive)	-0.0246	0.847 (inactive)	1.13 (inactive)	-0.0901
COC(=O)c1c(CC[C@@H](CO)NC(=O)N2CCC[C@H]2Cn2cc(Cc3ccccc3)nn2)oc(C(C)=O)c1C(=O)OC	-0.195 (inactive)	-0.177	0.133 (inactive)	0.258 (inactive)	0.876 (inactive)	-0.033 (inactive)	0.567	-1.79 (inactive)	-0.894 (inactive)	-1.85
O=C(CS)NCCCCCCNC(=O)[C@H]1C[C@H]2C(=O)N[C@@H](Cc3ccccc3)C(=O)N2[C@H]1c1ccc(O)cc1	-0.558 (inactive)	-0.54	8.58 (active)	1.21 (inactive)	-0.177 (inactive)	0.767 (inactive)	-0.0427	0.593 (inactive)	-0.0574 (inactive)	1.08
